Only some compounds are listed: those with a hit (about 2.4% of all), similar ones and a draw of the others.
D2 PAM-1: positively modulates the human D2 dopamine receptor allosterically; potentiation, % at 10 µM; HEK293 T-REx D2, calcium flux, EC20 dopamine potentiation; P14416; 340,000 tested, 0.34% active; AID 485347;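 active = potentiation over 3 SD above the plate norm, cut at about 30% in these data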
Target sequence (P14416 whole entry, looked up): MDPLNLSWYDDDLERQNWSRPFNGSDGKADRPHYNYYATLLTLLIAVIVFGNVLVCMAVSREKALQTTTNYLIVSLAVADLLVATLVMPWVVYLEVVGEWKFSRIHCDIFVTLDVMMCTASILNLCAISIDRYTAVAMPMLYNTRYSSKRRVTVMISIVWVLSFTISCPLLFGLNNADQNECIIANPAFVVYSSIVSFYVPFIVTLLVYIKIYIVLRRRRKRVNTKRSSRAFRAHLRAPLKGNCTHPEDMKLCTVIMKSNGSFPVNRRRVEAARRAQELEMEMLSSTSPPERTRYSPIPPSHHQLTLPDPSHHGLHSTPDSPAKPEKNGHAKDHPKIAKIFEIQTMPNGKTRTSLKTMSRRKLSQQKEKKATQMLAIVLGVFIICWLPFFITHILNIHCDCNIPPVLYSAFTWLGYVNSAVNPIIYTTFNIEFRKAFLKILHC
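Tetracycline-induced HEK293 T-REx cells force-coupled to calcium signalling expressed D2; compounds were pin-added after a 10 s baseline, read kinetically 180 s, then an EC20 dopamine challenge followed with a further 180 s calcium read.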
D2 antagonist: D2 dopamine receptor (human) antagonism. P14416. HEK293 TREx D2 cells, calcium flux, dopamine EC80. inhibition, % at 10 µM. 340,000 tested, 2% active. AID 485344; in the data active = inhibition above about 30%; inactive = below that, where a call was filed
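Inhibition of EC80 dopamine-driven calcium flux, recorded kinetically, defines activity here; cells are a tetracycline-induced HEK293 T-REx line expressing force-coupled D2.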
D2 PAM-2: positive allosteric modulators of human D2 dopamine receptor | P14416 | 360,000 tested, 0.23% active | AID 624464 | DiscoveRx D2 beta-arrestin cells, luminescence, 90 min; 100% = 57 uM dopamine signal | potentiation, % (no concentration beside the values); in the data active = potentiation above about 50%; inconclusive = mostly about 30% to 49%
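PathHunter beta-arrestin assay in DiscoveRx D2 cells. Compounds were added with an EC20 of dopamine (50 nM final) for 90 min at 37 deg C. Luminescence was read 1 h after detection reagent, with 57 uM dopamine as the EC100 control.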
D2 ag-1: human D2 receptor agonism in beta-arrestin assay. P14416. DiscoveRx PathHunter D2 beta-arrestin, luminescence, 90 min; 100% = 57 uM dopamine signal. activation, % (no concentration beside the values). 360,000 tested, 0.084% active. AID 624465; in the data active = activation above about 40%; inconclusive = between about 15% and that limit
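Agonist mode: compounds alone added to overnight-plated D2 PathHunter cells for 90 min at 37 C, with 57 uM final dopamine (EC100) defining full response. Beta-arrestin recruitment detected by chemiluminescent reagent, read after 1 h at ambient temperature.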
D2 ag-2: D2 dopamine receptor (human) agonism | P14416 | HEK293 T-REx D2 cells, calcium flux agonist mode | activation, % at 2 µM | 340,000 tested, 0.53% active;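 active = activation over 3 SD above normal in the single-dose calcium agonist read, cut at about 30% in these data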
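Calcium-flux readout, 1 cycle/sec over 180 s following compound pin transfer, in inducible HEK293 Trex D2 cells (force-coupled); dopamine controls included. Positive calcium responses during this window marked compounds as potential agonists.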
D3 ag: D3 receptor agonism confirmed, beta-arrestin readout. DiscoveRx D3 beta-arrestin cells, luminescence, 90 min. Potency, µM (highest dose often 76.9 µM), usual class: activators. 2,300 tested, 4% active. shares compounds with D2 ag-2. AID 720506; note: nearly all actives have a fitted effect of over 70% in size
D2 ag-3: D2 receptor agonism, beta-arrestin counterscreen. 2,300 tested, 5.9% active. DiscoveRx PathHunter D2 beta-arrestin, luminescence, 90 min; response scale: percent relative to full dopamine signal. shares compounds with D2 ag-2. Potency, µM (highest dose often 76.9 µM), usual class: activators; note: nearly all actives have a fitted effect of over 70% in size
A number is an active result; i = inactive; ? = inconclusive; nt = not tested or not shown; ! = a repeat was not active. Unless noted, calls come from the whole dose curve; as a rule, active = well fitted activation curve with a large enough effect; inconclusive = small, poorly fitted or top-dose-only effect; inactive = flat fitted curve, though single readings scatter.

SMILES	D2 PAM-1	D2 antagonist	D2 PAM-2	D2 ag-1	D2 ag-2	D3 ag	D2 ag-3
CCOC(=O)c1cc(C)[nH]c1C	i	i	i	i	i	nt	nt
CCOc1cc(C2C(C(=O)OC)=C(C)NC3=C2C(=O)c2ccccc23)cc(Br)c1OCC (stereo not given)	i	nt	nt	nt	i	nt	nt
C/C(=N\OC(=O)c1c(-c2ccccc2Cl)noc1C)c1ccncc1	i	i	i	i	i	nt	nt
COC(=O)c1[nH]c2cc(OC)ccc2c1NC(=O)CCN1CCN(c2cccc(C)c2C)CC1	i	57	i	i	i	i	i
Cc1ccc(CNC(=O)C(CC(C)C)OC(=O)c2ccco2)cc1 (stereo not given)	i	i	i	i	i	nt	nt
CC(C)CNC(=O)C1=CC(c2ccc3c(c2)OCO3)=NS(=O)(=O)N1C	i	nt	nt	nt	i	nt	nt
CC(C)c1ccc(/C=C/c2[nH]c(=O)[nH]c(=O)c2[N+](=O)[O-])cc1	i	i	?	i	i	nt	nt
COc1ccccc1N1CCN(Cc2ccsc2)CC1	i	104	i	i	56	i	i
COc1cc(NC(=O)CCN2CCN(c3ccccc3F)CC2)cc(OC)c1	i	40	i	i	31	?	i
Cc1ccc(C)c(NC(=O)CCN2CCN(c3ccccc3F)CC2)c1	i	66.9	i	i	46.7	?	i
CC(Nc1n[nH]c(=O)[nH]c1=O)C(=O)N/N=C/c1ccccc1 (stereo not given)	i	i	i	i	i	i	i
CN1CC2=Cc3ccccc3OC23Oc2ccccc2C=C3C1	i	64	i	i	59	i	i
Cc1c(N=c2scc(-c3ccccc3)n2C)c(=O)n(-c2ccccc2)n1C	i	75.5	i	?	66.1	i	?
Cc1ccnc(NC(=O)CC(NC(=O)c2ccccc2Cl)c2ccccc2)c1 (stereo not given)	i	i	i	i	i	nt	nt
O=C(/C=C/c1cccc(C(F)(F)F)c1)NNC(=O)c1ccncc1	i	i	i	i	i	i	i
O=C(O)Cn1cc(/C=N/NC(=O)c2cc3cc(Br)ccc3o2)c2ccccc21	i	i	i	i	i	nt	nt
C=CCNCc1cc(=O)n2c(-c3ccccc3)csc2n1	i	i	i	i	47	i	i
COc1ccc(NC(=O)Cn2c(=O)n(-c3cccc(C)c3)c(=O)c3c2c2cc(C)ccc2n3C)cc1Cl	i	nt	nt	nt	i	nt	nt
O=C(CSc1ncnc2scc(-c3ccc(F)cc3)c12)c1ccc2c(c1)OCCO2	i	i	i	i	49.9	i	i
O=C(NCc1cccnc1)c1ccc(COc2ccccc2Cl)cc1	i	i	i	i	i	nt	nt
CN(Cc1ccco1)C(=O)c1ccc2c(c1)N(Cc1ccccc1F)C(=O)c1ccccc1S2	i	nt	nt	nt	i	nt	nt
CCC1Oc2ccccc2C(=O)N(CC(=O)c2ccc3c(c2)OCCO3)C1=O (stereo not given)	i	i	i	i	i	nt	nt
Cc1cc(C)c(OCC(O)CN2CCN(c3ccccn3)CC2)c(C)c1 (stereo not given)	i	78.1	?	48.2	78.8	0.0794µM	10µM
Cc1cccc(NC(=O)NCCN2CCN(c3ccccc3)CC2)c1C	i	57	i	i	57	i	i
Cc1cccc(C)c1NC(=O)NCCCN1CCN(c2ccccc2)CC1	i	72.4	i	?	74.2!	?	?
SMILES	D2 PAM-1	D2 antagonist	D2 PAM-2	D2 ag-1	D2 ag-2	D3 ag	D2 ag-3
O=C(CCNS(=O)(=O)c1ccc(Br)cc1)NC1CCN(Cc2ccccc2)CC1	nt	nt	i	i	nt	nt	nt
N#CCC(=O)Nc1ccc(C(=O)OCC(=O)C23CC4CC(CC(C4)C2)C3)cc1	i	i	i	i	i	nt	nt
N/C(=N\OC(=O)c1cccc(Br)c1)c1ccccc1	i	i	?	i	i	nt	nt
Cc1cc(C)c2c(=O)n(CC(=O)NCCCN3CCN(c4ccccc4F)CC3)sc2n1	i	53.5	i	i	83.3	i	i
CCC(C)NC(=O)c1[nH]c2cc(OC)ccc2c1Sc1ccc(C)cc1 (stereo not given)	i	nt	nt	nt	i	nt	nt
O=C(NCC(c1ccco1)N1CCN(c2ccccc2)CC1)c1cccs1 (stereo not given)	i	i	i	i	i	i	i
CN(CC(=O)Nc1cccc(C#N)c1)S(=O)(=O)c1cc2c(cc1Cl)NC(=O)CO2	nt	nt	nt	nt	i	nt	nt
Cc1ccc(NC(=O)Cn2c(=O)n(Cc3nc(C)no3)c(=O)c3cc4c(cc32)OCO4)c(Cl)c1	i	nt	nt	nt	i	nt	nt
COc1ccc(NC(=S)NCCc2ccccc2)c(C)c1	i	i	i	i	i	nt	nt
O=S(=O)(c1ccc2nc(COc3ccc(Cl)cc3Cl)[nH]c2c1)N1CCOCC1	i	38.3	i	i	i	i	i
CCOC(=O)c1ccc(OCC2c3cc(OC)c(OC)cc3CCN2C(=O)Cc2ccc(F)cc2)cc1 (stereo not given)	i	nt	nt	nt	i	nt	nt
COc1cc(-c2noc(C)c2C#CC2(O)CCCCC2)cc(OC)c1OC	i	i	i	i	72	i	i
COc1ccc(C)cc1NC(=O)CCN1CCN(c2ccccc2)CC1	i	81.7	i	?	78.9	?	?
COc1cc2c(cc1OC)CN(C(=O)Cc1c(F)cccc1Cl)CC2	i	i	i	i	i	nt	nt
Cc1cc(C)c(NC(=O)CCn2c(=O)c3cccn3c3ccccc32)c(C)c1	i	nt	nt	nt	i	nt	nt
O=C(CCN1C(=O)COc2ccccc21)NCCCN1CCN(c2ccccc2F)CC1	i	82.0	i	i	69.2	i	i
Cc1oc(-c2ccccc2F)nc1CN1CCC(C(=O)NCc2cccs2)CC1	i	i	i	i	52	i	i
COc1cc(C)c(NC(=O)C(=S)NCCc2ccccc2)cc1C	i	i	i	i	i	i	i
CC(Sc1nc2ccccc2[nH]1)C(=O)Nc1ccc2c(c1)OCCO2 (stereo not given)	i	66	i	i	i	i	i
CCC(C)c1ccc(OCC(=O)Nc2cccc(C(=O)Nc3ccc(C(=O)O)cc3)c2)cc1 (stereo not given)	i	i	i	i	64.0	i	i
O=C(CCNC(=O)c1ccccc1)NC1CCCc2ccccc21 (stereo not given)	i	i	i	i	nt	nt	nt
CCN(CC)CCSc1nnc2c3ccccc3n(Cc3ccccc3)c2n1	i	60	i	i	i	i	i

Compound activity from PubChem.
